Compound activity (PubChem BioAssay)
An excerpt weighted towards active compounds, which were near 5.9% of everything screened.
VP16 counter – Gal4-VP16 reporter inhibition counter-screen; Potency, µM (top dose mostly 53.6 µM), for the others: top-dose activity, negative = inhibition, usual class: inhibitors; Drosophila S2 Gal4-VP16 UAS-luciferase, luminescence, 20 h; 310,000 compounds, 3.5% hits; AID 2546;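 also: Gal4-VP16 expression switched on by copper sulfate through the metallothionein promoter; potency is read from the fitted curve at half-maximal effect; nearly all actives have a fitted effect of over 50% in size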
Coupling enz – inhibits coupling enzyme system, counter-screen for aldolase hits; activity change, negative = inhibition, % at 58.2 µM, hits read low; AID 2472; 290,000 compounds, 0.67% hits; coupling enzyme system counterscreen, AmpLite Red fluorescence; in the data active = activity change below about -30%
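Activity here indicates interference with the coupling reaction, not aldolase inhibition. Compounds at 57.5 uM final met coupling enzymes for 10 min at RT; substrate and AmpLite Red detection followed, with a 525/598 nm fluorescence read after 20 min.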
RORgamma inh – inhibitors of mouse ROR gamma transcriptional activity | 310,000 compounds, 5.4% hits | Drosophila S2 Gal4-RORgamma UAS-luciferase reporter, 20 h | Potency, µM (doses to about 53.6 µM), for inactives: at the top dose activity change, negative = inhibition, most hits filed as inhibitors | P51450; also: potency is read from the fitted curve at half-maximal effect; nearly all actives have a fitted effect of over 60% in size
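Compounds are pin-transferred onto Drosophila Schneider cells expressing a copper-inducible Gal4–ROR gamma transactivation domain fusion. After 1 hr, copper sulfate is added to 700 uM final; luciferase is read 20 hr later.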
TrxR1 substrate – rat thioredoxin reductase 1 substrate activity; 390,000 compounds, 0.01% hits; Potency, µM (highest dose often 114 µM), inactives show top-dose activity change, negative = substrate turnover; purified TrxR1 substrate turnover, NADPH consumption readout; also: potency is read from the fitted curve at half-maximal effect; nearly all actives have a fitted effect of over 50% in size
Target sequence (O89049 whole entry, looked up): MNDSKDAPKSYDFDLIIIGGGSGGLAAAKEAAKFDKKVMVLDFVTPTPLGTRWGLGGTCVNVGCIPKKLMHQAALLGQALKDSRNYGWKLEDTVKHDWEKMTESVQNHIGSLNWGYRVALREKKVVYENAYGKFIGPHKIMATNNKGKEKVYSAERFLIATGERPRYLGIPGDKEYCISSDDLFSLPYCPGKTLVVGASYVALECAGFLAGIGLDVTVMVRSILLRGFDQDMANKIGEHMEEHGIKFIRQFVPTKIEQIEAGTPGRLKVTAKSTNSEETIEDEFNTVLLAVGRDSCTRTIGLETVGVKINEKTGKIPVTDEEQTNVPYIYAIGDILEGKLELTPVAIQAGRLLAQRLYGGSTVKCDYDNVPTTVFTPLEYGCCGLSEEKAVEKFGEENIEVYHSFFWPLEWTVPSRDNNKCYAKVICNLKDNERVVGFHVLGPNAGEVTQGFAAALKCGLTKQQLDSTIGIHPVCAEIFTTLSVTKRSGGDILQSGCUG
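Rat TrxR1, dispensed at 90 nM, was prereduced with 400 uM NADPH (final) for 5 min at ~22 deg C, then incubated with compound 15 min before 400 uM selenite. A first-read NADPH fluorescence drop versus no-compound background flagged substrates.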
GALK inhibitor – galactokinase (human) inhibition; Purified GALK, Kinase-Glo residual ATP luminescence; 270,000 compounds, 0.007% hits; P51570; Potency, µM (top dose mostly 57.5 µM), for the others: at the top dose activity change, negative = inhibition, usual class: inhibitors; also: potency is read from the fitted curve at half-maximal effect
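Human GALK (5 nM) with 35 uM ATP and 100 uM galactose in 20 mM HEPES pH 8.0, 5 mM MgCl2, 60 mM NaCl, 1 mM DTT, 0.01% BSA. After 1 h at room temperature, leftover ATP was read by Kinase-Glo Plus luminescence.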
rTrxR1 inhibitor – rat TrxR1 inhibition; recombinant rTrxR1, NADPH fluorescence consumption, selenite substrate; Potency, µM (top dose mostly 114 µM), inactives show at the top dose activity change, negative = inhibition, hits mostly inhibitors; 390,000 compounds, 1% hits; O89049; AID 588453; also: potency is read from the fitted curve at half-maximal effect; nearly all actives have a fitted effect of over 65% in size
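Rat TrxR1 (90 nM in the dispensed reagent) was pre-reduced with 400 uM NADPH for 5 min at room temperature, then incubated with compound for 15 min. After 400 uM selenite was added, NADPH fluorescence (Ex 340/Em 450 nm) was followed for 8 min.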
Starred values were filed as active, the others as inactive; i = inactive; ? = inconclusive; nt = no result given; [ ] = dose if it differs, or a comment. Unless noted, calls follow the shape of the dose curve; as a rule, active = well fitted curve in the direction sought with a large enough effect; inconclusive = small, poorly fitted or top-dose-only effect, or another doubt; inactive = no such curve, though single readings can be large; an effect the other way counts as inactive or inconclusive. % is scaled to controls: 0 for no effect and ±100 for the full control effect.

SMILES | VP16 counter | Coupling enz | RORgamma inh | TrxR1 substrate | GALK inhibitor | rTrxR1 inhibitor
CCn1c2ccc(C)cc2c2nnc(NN)nc21 | -7% | -6 | 1.6µM* | -18% | 2% | -20%
O=C(NCCc1c[nH]c2ccccc12)c1ccc2nc[nH]c2c1 | nt | nt | nt | 4%[57.1 µM] | nt | 5%[57.1 µM]
c1ccc(-c2cc(-c3ccccc3)n3ncnc3n2)cc1 | 4%[10 µM] | 5 | -20% | 40% | 6% | 13%
CCOc1ccc(NS(=O)(=O)c2ccc(C(=O)N3CCN(C(C)=O)CC3)cc2)cc1 | 20µM* | nt | ? | -1% | 0% | -7%
COCCNC(=S)c1ccc(Br)cc1 | -6% | 0 | 8% | 0% | -1% | -5%
CC(C)Nc1nc(NC(N)=S)nc(NC(C)(C)C)n1 | ? | 1 | 11µM* | 7%[57.1 µM] | -1% | 12%[57.1 µM]
Cc1ccc(C)c(-n2c(-c3cccnc3)n[nH]c2=S)c1 | -7%[10 µM] | 5 | 10µM* | -2%[57.1 µM] | -1% | -21%[57.1 µM]
CC(C)CCNC(=O)[C@@H](c1ccccc1)N1Cc2ccccc2C1=O | nt | nt | nt | -1% | nt | -1%
O=c1[nH][nH]c(=S)n1C1CCCCC1 | ? | -39* | 11µM* | -6%[57.1 µM] | 3% | -12%[57.1 µM]
CCCCc1c(C)nn(-c2nnc3c4ccccc4n(C)c3n2)c1C | 7.1µM* | 3 | 0.79µM* | -4% | -1% | 5%
COc1ccc(-c2ccc(C#N)c(SCC(=O)Nc3sc4c(c3C#N)CCC4)n2)cc1 | -9% | -1 | -1% | 12%[57.1 µM] | nt | -4%[57.1 µM]
Cc1c([N+](=O)[O-])nnn1-c1cc(Cl)cc(Cl)c1 | 0% | 2 | 1% | 8% | 7% | 16µM*
O=C(N/N=C/c1ccc(OCc2ccccc2)cc1)c1ccncc1 | -17% | 5 | 13µM* | -5% | 7% | 5%
CC(C)(C)c1ccc(C(=O)NCCOc2ccccc2)cc1 | ? | -4 | 8.9µM* | 2% | 5% | 24%
CCN(CC)S(=O)(=O)c1ccc(NC(=O)NCc2noc3ccc(C)cc23)cc1 | nt | nt | nt | -6% | nt | 14%
C/C(CC(=O)Nc1cc(C)ccn1)=N\NC(=O)C(=O)NC(C)C | -1% | -2 | -39% | 1%[57.1 µM] | -2% | 1%[57.1 µM]
CCOc1ccc(/C=N/Nc2ccccn2)cc1 | ? | 3 | 11µM* | 5% | -2% | 12%
Cc1ccc(C)n1-c1ccccc1N | 13µM* | -56* | 14µM* | nt | 1% | nt
CCN(c1ncnc2c1cnn2-c1cccc(Cl)c1)C1CCCCC1 | nt | nt | nt | -4%[57.1 µM] | nt | 4%[57.1 µM]
S=c1[nH]nc(COc2cccc3ccccc23)n1Cc1ccccc1 | ? | -1 | 3.2µM* | -3% | 0% | -8%
Nc1ccccc1C(=O)NNc1ncc(C(F)(F)F)cc1Cl | 1µM* | 3 | 0.79µM* | 17%[57.1 µM] | -2% | -2%[57.1 µM]
C=CCn1c(Cc2c[nH]c3ccccc23)n[nH]c1=S | -27% | 1 | 0%[10 µM] | 8% | 3% | -10%
COc1ccc(CNC(=O)[C@H](C)NC(=O)C2CC(=O)N(c3ccc(OC)cc3)C2)cc1 (stereo partly specified) | 7% | 0 | -8% | 8%[57.1 µM] | 7% | 34%[57.1 µM]
CCOC(=O)c1nnc(-c2ccc(C)cc2)nc1Oc1ccccc1Cl | 6.3µM* | -3 | 7% | -1%[57.1 µM] | 0% | ?
Cc1sc2ncnc(NCC3COc4ccccc4O3)c2c1C (stereo unspecified) | 1µM* | 3 | ? | -8% | 0% | 7%
C=CCNC(=S)N/N=C/c1ccccc1OCCOc1ccccc1 | 5µM* | -1 | 2.5µM* | 7% | 3% | 22%
